# MPTP inh: blocks calcium-induced mitochondrial swelling. 360,000 compounds, 1.4% hits. inhibition, % at 10 µM. AID 602449. isolated mouse mitochondria, Ca2+ swelling absorbance, 30 min;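 active = inhibition of 50% or more, scaled per plate between neutral and stimulator controls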;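 also: 0% = DMSO wells given calcium and 100% = 1 mM EGTA wells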
# Mdm2-MdmX inh: human Mdm2/MdmX binding inhibition; O15151+Q00987; SaOS-2 split-luciferase Mdm2/MdmX complementation, luminescence; inhibition, % at 8 µM; 330,000 compounds, 3% hits; AID 485346;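 active = inhibition of at least 50% at 8 µM in the primary screen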
# tim10-1 inh: tim10-1 yeast growth inhibition; S. cerevisiae tim10-1 ts strain growth, BacTiter-Glo, 24 h; AID 463190; inhibition, % at 20 µM; 330,000 compounds, 2.2% hits;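 active = inhibition of at least 40%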;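 also: mutant grown at 25 °C; 0% = DMSO wells with yeast and 100% = wells holding no yeast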
# tim23-1 inh: inhibits growth of tim23-1 mutant yeast | S. cerevisiae tim23-1 growth, BacTiter-Glo luminescence, 24 h | 330,000 compounds, 1.3% hits | inhibition, % at 20 µM;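 active = growth inhibition of the mutant yeast at or above 50%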;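 also: temperature-sensitive mutant grown at 25 °C; plate controls were DMSO-treated mutant yeast for no effect and medium wells lacking yeast for full effect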
# TIM10 inh: growth inhibitors of TIM10 yeast strain; S. cerevisiae TIM10 strain growth, BacTiter-Glo luminescence, 24 h; inhibition, % at 10 µM; 330,000 compounds, 1.4% hits; AID 463195;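 active = inhibition of 40% or more at the single tested concentration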;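 also: wild-type TIM10 isogenic control strain grown at permissive 25 °C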
# MPTP counter: mitochondrial membrane potential, counter-screen; isolated mitochondria, Rhodamine 123 fluorescence; inhibition, % at 10 µM; shares compounds with MPTP inh; 5,000 compounds, 78% hits; in the data active = inhibition above about 22%;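 also: 0% = DMSO vehicle and 100% = positive control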
# MPTP swell DR: MPTP inhibition, dose response swelling confirmation | shares compounds with MPTP inh | isolated mitochondria swelling, absorbance | IC50, µM | 780 compounds, 58% hits | AID 651561; in the data active = IC50 below about 20 µM
# MPTP cs DR: counter-screen for mitochondrial permeability transition pore inhibitors, dose response | shares compounds with MPTP inh | isolated mitochondria counterscreen, fluorescence read-out | 780 compounds, 49% hits | IC50, µM; in the data active = IC50 below about 80 µM
# The depositor's hits bear a star; i = inactive; x = no result given. Only some compounds are listed: those with a hit (about 6.3% of all), similar ones and a draw of the others.
SMILES,MPTP inh,Mdm2-MdmX inh,tim10-1 inh,tim23-1 inh,TIM10 inh,MPTP counter,others
COC(=O)C1CCCCN1C(=O)c1cc(COc2cccc3cnccc23)on1 (configuration not stated),93*,50,-8,13,-1,100*,
Cc1cc(C)c(O)c(-c2cc(C(=O)Nc3cccnc3)[nH]n2)c1,59*,-9,-22,-22,-8,60*,
CCCOc1ccc(C(=O)NNC(=S)NC(=O)c2ccccc2[N+](=O)[O-])cc1,-5,12,7,5,4,x,
COc1cc(C(=O)Nc2cccc(C)n2)ccc1OCC(=O)N1CCOCC1,-1,-26,-17,-9,2,x,
CC(N)c1csc(Nc2nncc3ccccc23)n1 (configuration not stated),1,x,x,x,x,x,
Cc1nnc(SC(C(=O)Nc2ccc(Cl)c([N+](=O)[O-])c2)c2ccccc2)[nH]c1=O (configuration not stated),74*,8,15,17,-8,51*,
O=C(Nc1cc(C(F)(F)F)ccc1N1CCOCC1)c1cn2ccccc2n1,3,-13,4,15,4,x,
CN(C(=S)Nc1ccc(SC(F)F)cc1)c1ccc(O)cc1,97*,12,27,26,21,82*,
O=C(Nc1cccc(Br)c1)c1ccc(Cl)c(S(=O)(=O)N2CCOCC2)c1,54*,34,12,-8,-1,75*,
CCc1cc(C(=O)c2ccccc2)c(N)s1,0,-19,12,30,-1,x,
O=C(Nc1cccc2ccccc12)c1csc([C@@H]2O[C@H](CO)[C@H](O)[C@H](O)[C@H]2O)n1,1,x,x,x,x,x,
COc1ccc(CN2C(=O)CS/C2=N/N=C/c2ccccc2)cc1,67*,-115,-1,-6,-9,65*,
COc1ccc(NC(=O)CSc2ncccc2C(=O)OC(C)C)cc1OC,71*,-3,7,11,-1,60*,
CC(C)(C)c1ccc(OCC(=O)Nc2ccncc2)c(Br)c1,108*,39,23,31,21,88*,
Clc1ccc(-n2cnc3c(Cl)ncnc32)cc1Cl,0,x,x,x,x,x,
COc1cc(CNc2ccc(N3CCCC3)cc2)cc(Cl)c1OC,5,41,18,10,-23,x,
O=C1c2cc(Cl)ccc2-c2c(O)cc(Cl)cc21,99*,x,x,x,x,78*,
CCn1c(C)nc([N+](=O)[O-])c1Sc1ccc(F)cc1,77*,32,26,15,26,-1,MPTP swell DR=>100;MPTP cs DR=>80
Cc1cc(C)n2c(Nc3c(C)cccc3C)c(-c3ccccn3)nc2n1,0,x,x,x,x,x,
CC(=O)NC(NC(=S)Nc1ccc(N=Nc2ccccc2C)cc1C)C(Cl)(Cl)Cl (configuration not stated),88*,40,11,-16,8,63*,
Cc1nc2ccc(F)cc2cc1C(=O)Nc1ccc(Cl)c(Cl)c1,93*,x,x,x,x,82*,
COc1cc(C)ccc1S(=O)(=O)NC(=O)C1(C)CCN1C(=O)Cc1ccc(C(C)(C)C)cc1 (configuration not stated),1,x,x,x,x,x,
Cc1c(NC(=O)c2cccc(NC(=O)COc3cccc(Br)c3)c2)c(=O)n(-c2ccccc2)n1C,-2,16,8,1,0,x,
Cc1ccc(NC(=S)NC(NC(=O)C(C)(C)C)C(Cl)(Cl)Cl)c(C)c1 (configuration not stated),57*,-1,21,19,15,64*,
CNc1cccc(-c2ccccc2CO)n1,-1,x,x,x,x,x,
Cc1nn(-c2cccc(Cl)c2)c2nc(C(F)(F)F)[nH]c(=O)c12,98*,8,25,30,4,53*,
Cn1c(SCc2cccc([N+](=O)[O-])c2)nc2c(c1=O)SCC2,58*,36,31,15,28,49*,
CCN1C(=NCCOC)N[C@@H](c2cccc(F)c2)C(C(=O)OC)=C1C,0,-13,11,17,-3,x,
COC(=O)N1CCCCC1c1cc(C(=O)N2CCOCC2)no1 (configuration not stated),-3,x,x,x,x,x,
O=C(Nc1sc2c(c1C(=O)O)CCCCC2)c1ccco1,2,-13,25,11,24,x,

# High-throughput results deposited in PubChem BioAssay by Sanford-Burnham Center for Chemical Genomics.
